# Measured values taken from the supplement of paper PMC12636033.
# ± gives the standard deviation of the averaged measurements. Whole data set: some 33,000 sequences, median “E-score (rank enrichment, -0.5 to 0.5)” near -0.0028, cut for the highest 2% near 0.23. This excerpt belongs to a sample that is enriched for the highest values.
# Test system: 2Sb-muMax20 (muMax20 with two 1,3-bis(methyl)benzene Cys staples, A13C/A17C and Q88C/A92C, C-terminal Lys)
# Test: PBM 8-mer E-score (E-score (rank enrichment, -0.5 to 0.5)); higher = stronger preferential binding
# Description: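 Protein binding microarray (universal PBM chip covering all 10-mers in fixed probe flanks) with chemically synthesized human Max(13-93) bHLH-LZ analogs (not full-length Max) bearing noncanonical residues (hArg, Tha, Aib, Nle at 65) and aromatic Cys staples. Read-out per 8-mer (and its reverse complement): E-score (rank-based enrichment, -0.5 to 0.5) and Z-score of median probe intensity.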
row,Sequence,PBM 8-mer E-score
1,CCTATAGC,0.264 ± 0.036
2,TACCCCTA,0.316 ± 0.0051
3,AGCGCCCC,-0.0138 ± 0.11
4,CCCCACAC,0.19 ± 0.13
5,ATACTAAA,0.274 ± 0.073
6,ATGGGGTC,0.0475 ± 0.043
7,GAGGACGA,-0.0985 ± 0.014
8,CCCCGTCA,0.0912 ± 0.04
9,TGGGGAAA,0.314 ± 0.049
10,CGCGCACG,0.0273 ± 0.007
11,TACATAAA,0.242 ± 0.046
12,CGTCCACG,-0.0278 ± 0.092
13,AAACCCTC,0.0564 ± 0.037
14,ACATATGC,0.0308 ± 0.041
15,ACATGTAG,0.275 ± 0.021
16,GATCGAGA,-0.0884 ± 0.04
17,GACAGGGA,-0.156 ± 0.072
18,AGTCGAAG,0.0391 ± 0.095
19,ACTACATA,0.239 ± 0.06
20,ACTACTAT,0.173 ± 0.036
21,AATGCAAC,0.0741 ± 0.045
22,ACGACTAC,-0.086 ± 0.0098
23,AGGTCAGG,-0.187 ± 0.011
24,ATGGGGGA,0.071 ± 0.032
25,CATAACTA,0.0553 ± 0.058
26,AGCAGGCT,-0.169 ± 0.016

row,Sequence,PBM 8-mer E-score
1,GCCGGCCC,-0.162 ± 0.0086
2,GTGCCCGA,-0.169 ± 0.03
3,ACACATGT,0.334 ± 0.0089
4,GGTTCCAC,-0.0645 ± 0.035
5,CGTGGAAG,0.0947 ± 0.13
6,ACCCACGC,0.0613 ± 0.043
7,TCACCCGA,-0.0977 ± 0.0029
8,ATTTAAAC,0.167 ± 0.021
9,ATTTGTTA,0.187 ± 0.0095
10,AGTGGGAT,0.293 ± 0.031
11,CTCTCCAG,-0.198 ± 0.013
12,TACTTTCA,0.0779 ± 0.057
13,AACATACT,0.1 ± 0.032
14,AACATACG,0.273 ± 0.019
15,GGATGGCA,0.267 ± 0.059
16,CCCCCAAC,-0.195 ± 0.066
17,CCCATCAC,0.249 ± 0.026
18,ATATAAAA,0.186 ± 0.049
19,CGGCACAG,-0.151 ± 0.028
20,GATCCCCA,0.153 ± 0.12
21,ACTACCCC,0.214 ± 0.047
22,CACCCATA,0.21 ± 0.0057
23,AAATATAC,0.138 ± 0.019
24,GTATATAC,0.296 ± 0.039
25,GTTGGGTA,0.1494 ± 0.00044
26,GAGGGTCA,-0.00483 ± 0.032

row,Sequence,PBM 8-mer E-score
1,CCGAGAGG,-0.225 ± 0.049
2,AATTTGGT,0.0829 ± 0.018
3,ATCTTGTA,-0.0155 ± 0.031
4,GTAATTGA,0.0929 ± 0.019
5,TAACGTTA,0.0083 ± 0.027
6,TACGTGGA,0.0786 ± 0.0068
7,CGTTATAA,0.129 ± 0.021
8,AACCCATG,0.106 ± 0.067
9,ACCCACCA,0.274 ± 0.027
10,AATTAAAT,0.235 ± 0.011
11,CACATGAA,0.125 ± 0.0092
12,ACACGTGA,0.3874 ± 0.0005
13,CTATCTTC,0.0336 ± 0.054
14,ATGGAAGG,-0.00186 ± 0.021
15,ACGTGTAT,0.35 ± 0.016
16,ATAATAGA,0.087 ± 0.027
17,GCTCATTA,0.155 ± 0.098
18,AATATCCG,-0.0514 ± 0.051
19,CCCCCTTC,-0.174 ± 0.065
20,ACCTAGTG,0.109 ± 0.023
21,AGACGTAC,-0.0467 ± 0.078
22,CCCCAAAG,-0.0426 ± 0.063
23,AGCGAAAA,0.212 ± 0.006
24,TCACTGAA,0.0386 ± 0.03
25,AAACATAA,0.28 ± 0.013
26,ATTGTCTC,-0.0946 ± 0.028

row,Sequence,PBM 8-mer E-score
1,CTAAAGCA,0.097 ± 0.0042
2,CCCTCCGC,-0.0855 ± 0.048
3,AATATTAT,0.259 ± 0.0099
4,GATCAACA,-0.139 ± 0.023
5,AACAATTA,0.2791 ± 0.0017
6,GCTACTAC,0.233 ± 0.0041
7,CCATGTAG,0.172 ± 0.0065
8,ATTAATTA,0.263 ± 0.034
9,ATGAACTC,-0.04627 ± 0.0002
10,ACAGGACA,-0.0877 ± 0.075
11,GAGCCCGC,-0.24 ± 0.016
12,AAACTTGC,0.254 ± 0.025
13,AGGATAAT,0.148 ± 0.024
14,ATCATAAA,0.000625 ± 0.011
15,ATCGGTGG,-0.0489 ± 0.0043
16,AACACAAA,0.25 ± 0.03
17,CATGCATG,0.349 ± 0.03
18,CCCCGCCA,0.309 ± 0.031
19,TGATTGCA,0.2879 ± 0.0004
20,AATTGATG,0.196 ± 0.013
21,CCCTGAGC,0.0168 ± 0.058
22,GCAACACC,0.0523 ± 0.023
23,GCCCCTCC,0.274 ± 0.099
24,AATTAGTC,0.0882 ± 0.024
25,CATATTAG,0.132 ± 0.032
26,ATCGGATC,-0.225 ± 0.064

row,Sequence,PBM 8-mer E-score
1,AATGGTAT,0.157 ± 0.044
2,AGATCCCA,-0.0112 ± 0.031
3,AGAGTGAC,-0.11 ± 0.0053
4,ATGTAGAG,0.0764 ± 0.027
5,AGATGAAT,0.17 ± 0.0036
6,TGTTAACA,0.301 ± 0.013
7,GTAAACGA,-0.00855 ± 0.0052
8,AATGAACA,0.129 ± 0.016
9,GAATTCCA,0.0438 ± 0.014
10,CATAGCTA,0.17 ± 0.065
11,ACGAAGGC,-0.148 ± 0.011
12,TCACGTGA,0.439 ± 0.033
13,ATATGGGC,0.192 ± 0.062
14,CTATAGCC,0.0346 ± 0.087
15,CATTTATA,0.137 ± 0.013
16,ACTTGCGG,-0.169 ± 0.047
17,CACGCGTG,0.303 ± 0.039
18,GTCGAGAC,0.0609 ± 0.045
19,CGTACAAG,-0.0151 ± 0.087
20,ACAAGAAC,0.152 ± 0.045
21,AAACAGAT,-0.0777 ± 0.083
22,ACAACCCT,-0.0652 ± 0.072
23,AGCCTTCA,0.149 ± 0.085
24,ACCACCCG,-0.0962 ± 0.022
25,CGGTAGCA,0.0259 ± 0.0084
26,GCTTCTCC,0.0389 ± 0.0059

row,Sequence,PBM 8-mer E-score
1,CAACCCCA,0.294 ± 0.051
2,AATGGCGA,0.135 ± 0.067
3,CTCTTAAG,-0.0478 ± 0.022
4,GCAGCTAC,-0.158 ± 0.016
5,ACATAACA,0.107 ± 0.034
6,CAATAACA,0.232 ± 0.0098
7,CCATGTGA,0.109 ± 0.036
8,AACTTCAA,0.00863 ± 0.015
9,CTAAGTTA,0.0294 ± 0.017
10,TCACGTAA,-0.031 ± 0.021
11,CTTGCTGA,-0.0397 ± 0.039
12,AGCGAACC,-0.0262 ± 0.033
13,ACTAATAT,0.0629 ± 0.074
14,ATATATCC,0.24 ± 0.015
15,ATGTGATA,0.137 ± 0.099
16,GCCAAATA,0.136 ± 0.0084
17,GCCACCCA,-0.0786 ± 0.049
18,CCATAGTA,0.161 ± 0.049
19,ATGTAACA,0.242 ± 0.031
20,CAATACAC,0.0179 ± 0.049
21,TATACCCA,0.0636 ± 0.015
22,CTTCAGAC,-0.147 ± 0.0041
23,AGGGGTAG,0.309 ± 0.059
24,ACCTGATC,-0.0825 ± 0.031
25,AATATCCC,0.245 ± 0.056
26,TAACTGGA,-0.0436 ± 0.0063

row,Sequence,PBM 8-mer E-score
1,ACCGCCGG,-0.212 ± 0.076
2,CCTTGTTC,-0.00956 ± 0.048
3,GGTGTCCA,0.00348 ± 0.039
4,GACTCTTA,0.151 ± 0.032
5,AAACCCTG,0.029 ± 0.12
6,CCCCCCAG,-0.319 ± 0.18
7,CGTTCTAC,0.0207 ± 0.027
8,CATTCATC,0.0987 ± 0.029
9,GTTCCCCA,0.0903 ± 0.0034
10,CCCCGTAG,-0.0497 ± 0.00093
11,CGAATCAG,-0.163 ± 0.065
12,CACATAAA,0.0814 ± 0.0052
13,CTGTTAAC,0.105 ± 0.041
14,ATAATGGG,0.238 ± 0.034
15,AACATGTC,0.11 ± 0.051
16,GGGTACAA,0.0409 ± 0.026
17,CAGGGAGC,-0.238 ± 0.051
18,ACAATAAC,0.18 ± 0.04
19,TAGGGGCA,0.267 ± 0.013
20,TCGAAGAA,0.0801 ± 0.041
21,ACCTATCG,0.13 ± 0.048
